Experiment [1] concerns Human papillomavirus type 1a protein E7 (residues 44-93). Briefly: small molecules binding HPV E7 44-93 – biochemical, small-molecule microarray, residues 44-93, 635 nm fluorescence, primary screen (AID 1108).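 Also: E7 fragment applied at 1 µg/mL in TBST for 1 h at 4 C; score combines spot fluorescence with its signal to noise ratio.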 As to conditions: fluorescence 635 nm, higher = more signal.
Experiment [2] can be described thus: hepatitis C replication reporter changes, two-sided – Huh7 cells, luciferase reporter, HCV replication inhibitor project, primary screen (AID 1109).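 Also: huh7 hepatoma cells harbouring a luciferase neomycin HCV replicon reporter; luciferase luminescence as measure of HCV replicon replication; test concentration not given here.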 As to conditions: Huh7 HCV replicon luciferase reporter, 48 h; higher = more signal.
The target of experiment [3] is Left-right determination factor 2 (Homo sapiens) (UniProt O00292). The experiment in a line: small molecules binding LEFTY2 protein – biochemical, small-molecule microarray, 635 nm fluorescence scan, primary screen (AID 1110). The conditions noted are these: higher = more signal.
Left-right determination factor 2 (Homo sapiens), sequence (O00292 whole entry, looked up): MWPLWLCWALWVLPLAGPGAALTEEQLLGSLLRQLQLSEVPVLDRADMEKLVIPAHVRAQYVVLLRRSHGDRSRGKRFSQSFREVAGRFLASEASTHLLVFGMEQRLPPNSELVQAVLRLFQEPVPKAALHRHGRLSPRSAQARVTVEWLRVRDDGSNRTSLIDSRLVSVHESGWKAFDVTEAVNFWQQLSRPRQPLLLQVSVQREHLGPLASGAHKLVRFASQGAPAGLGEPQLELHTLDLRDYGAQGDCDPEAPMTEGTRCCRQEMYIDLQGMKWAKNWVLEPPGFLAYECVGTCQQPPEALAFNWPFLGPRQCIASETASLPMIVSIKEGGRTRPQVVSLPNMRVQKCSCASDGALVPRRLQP
The target of experiment [4] is Calmodulin-1 (Homo sapiens) (UniProt P0DP23). The experiment in a line: small molecules binding calmodulin-1 with EGTA – biochemical, small-molecule microarray, Cy5-labelled CALM1, profiling panel (AID 1111).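 Also: labelled calmodulin applied in Tris saline Tween buffer holding calcium plus EGTA and DTT.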 As to conditions: Cy5-CALM1 binding fluorescence, higher = more signal.
For experiment [5] the target is unchanged. The experiment in a line: small molecules binding Ca-loaded calmodulin-1 – biochemical, small-molecule microarray, Cy5-labelled CALM1, plus calcium, artefact control for SMM control-protein annotation, profiling panel (AID 1112).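 Also: score merges spot fluorescence with signal to noise from triplicate slides.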 As to conditions: Cy5-CALM1 binding fluorescence, higher = more signal.
Experiment [6] is described as follows: probe aWnt5a binding to arrayed compounds – biochemical, biotinylated probe, 635/667 nm fluorescence, primary screen (AID 1113).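 Also: score merges 667 nm fluorescence intensity with signal-to-noise per printed feature.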 As to conditions: small-molecule microarray, higher = more signal.
The nature of experiment [7]: probe aShh binding to arrayed compounds – biochemical, biotinylated probe, 635/667 nm fluorescence, primary screen (AID 1114).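 Also: probe is biotin-labelled aShh protein from a stem cell growth factor screen; measures binding of labelled protein to compounds printed on the slide; score merges feature fluorescence at 667 nm with signal-to-noise.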 As to conditions: small-molecule microarray, higher = more signal.
Experiment [8] in a line: probe aNog binding to arrayed compounds – biochemical, biotinylated probe, 635/667 nm fluorescence, primary screen (AID 1115).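 Also: probe is biotinylated aNog protein used at 0.15 µg/mL for 1 h at 4 C; z-score combines 667 nm fluorescence of each spot with its signal to noise.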 The conditions noted are these: small-molecule microarray, higher = more signal.
Experiment [9] deals with Torsin-1A-interacting protein 1 (Homo sapiens) (UniProt Q5JTV8). Briefly: compound microarray binding of lysate hLAP1 – cell lysate, small-molecule microarray, COS7 lysate, 635/667 nm fluorescence, primary screen (AID 1116). As to conditions: 635 nm fluorescence, higher = more signal.
Torsin-1A-interacting protein 1 (Homo sapiens), sequence (Q5JTV8 whole entry, looked up): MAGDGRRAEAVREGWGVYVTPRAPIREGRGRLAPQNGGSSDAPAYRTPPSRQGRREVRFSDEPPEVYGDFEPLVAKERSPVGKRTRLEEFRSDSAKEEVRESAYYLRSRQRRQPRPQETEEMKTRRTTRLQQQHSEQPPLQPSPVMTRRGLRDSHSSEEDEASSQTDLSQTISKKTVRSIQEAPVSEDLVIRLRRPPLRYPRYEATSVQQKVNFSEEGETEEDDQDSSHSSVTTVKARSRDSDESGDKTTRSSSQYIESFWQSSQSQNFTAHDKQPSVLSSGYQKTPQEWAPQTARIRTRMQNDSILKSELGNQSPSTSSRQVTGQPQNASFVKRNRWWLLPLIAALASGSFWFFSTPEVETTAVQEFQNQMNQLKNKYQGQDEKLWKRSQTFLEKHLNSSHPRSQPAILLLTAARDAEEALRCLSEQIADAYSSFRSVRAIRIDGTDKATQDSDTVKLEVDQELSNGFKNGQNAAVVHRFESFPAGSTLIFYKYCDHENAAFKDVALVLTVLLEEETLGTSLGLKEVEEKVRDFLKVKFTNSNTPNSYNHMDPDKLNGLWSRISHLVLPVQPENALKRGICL
Experiment [10] addresses Alpha-bungarotoxin (Bungarus multicinctus) (UniProt P60615). Briefly: compounds binding labelled alpha-BTX control protein – biochemical, small-molecule microarray, Alexa647 label, 635/667 nm fluorescence, artefact control for SMM control protein annotation, profiling panel (AID 1117). As to conditions: alpha-BTX-A647 binding fluorescence, higher = more signal.
Another experiment deals with Albumin (Bos taurus) (UniProt P02769). The experiment in a line: compounds binding labelled BSA control protein – biochemical, small-molecule microarray, Alexa647 label, 635/667 nm fluorescence, artefact control for SMM control protein annotation, profiling panel (AID 1118).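 Also: score merges 667 nm emission intensity and signal-to-noise per printed compound spot.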 The conditions noted are these: BSA-A647 binding, fluorescence 635 nm, higher = more signal.
Albumin (Bos taurus), sequence (P02769 whole entry, looked up): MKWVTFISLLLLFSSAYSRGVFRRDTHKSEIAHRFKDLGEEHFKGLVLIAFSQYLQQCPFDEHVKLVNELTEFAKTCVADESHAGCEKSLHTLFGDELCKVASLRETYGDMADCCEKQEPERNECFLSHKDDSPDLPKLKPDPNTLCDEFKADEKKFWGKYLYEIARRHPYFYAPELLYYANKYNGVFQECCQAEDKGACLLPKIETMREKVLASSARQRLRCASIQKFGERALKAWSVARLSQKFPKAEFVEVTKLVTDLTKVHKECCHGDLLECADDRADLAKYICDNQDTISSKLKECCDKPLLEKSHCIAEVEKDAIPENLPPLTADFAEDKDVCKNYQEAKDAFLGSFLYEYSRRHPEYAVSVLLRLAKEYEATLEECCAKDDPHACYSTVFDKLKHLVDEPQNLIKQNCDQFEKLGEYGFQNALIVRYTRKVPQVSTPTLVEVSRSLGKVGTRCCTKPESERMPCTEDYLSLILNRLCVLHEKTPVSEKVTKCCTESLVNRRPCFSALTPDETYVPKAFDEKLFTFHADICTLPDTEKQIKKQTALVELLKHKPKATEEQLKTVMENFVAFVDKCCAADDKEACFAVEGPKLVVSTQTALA
Experiment [11] can be described thus: probe aXIP binding to arrayed compounds – biochemical, NeuroSMM set, 635/667 nm fluorescence, primary screen (AID 1119).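 Also: probe is the protein aXip251-270 applied at 1 µg/mL to compound-printed slides; binding of probe to printed compounds measured as 667 nm fluorescence plus signal to noise.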 The conditions noted are these: small-molecule microarray, higher = more signal, called active from +8 up or from −8 down.
The nature of experiment [12]: probe aNOTCH3 binding on compound microarray – biochemical, small-molecule microarray, 635/667 nm fluorescence, primary screen (AID 1120).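 Also: probe is a biotin-tagged antibody raised against NOTCH3 rather than NOTCH3 protein; score merges spot fluorescence near 667 nm with spot signal to noise.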 As to conditions: higher = more signal.
Experiment [13] can be described thus: probe aNOTCH2 binding on compound microarray – biochemical, small-molecule microarray, 635/667 nm fluorescence, primary screen (AID 1121).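 Also: score merges feature fluorescence read at 667 nm with its signal to noise.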 The conditions noted are these: higher = more signal.
For experiment [14], the target named is Carbonic anhydrase 2 (Homo sapiens) (UniProt P00918). Briefly: compounds binding carbonic anhydrase 2 – biochemical, small-molecule microarray, Alexa647-labelled CAII, profiling panel (AID 1122). As to conditions: CAII-A647 binding fluorescence, higher = more signal.
Experiment [15] in a line: COS7 lysate on small-molecule microarray, probe aHis, 635 nm (AID 1123).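 Also: z-score combines 667nm fluorescence intensity with signal-to-noise per printed compound spot.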 As to conditions: COS7 cell lysate, fluorescence, higher = more signal.
A short description of experiment [16]: probe aLAP1 signal on lysate-treated microarray – cell lysate, small-molecule microarray, COS7 lysate, primary screen (AID 1124).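 Also: lysate comes from COS7 cells expressing LAP1 and is applied at 0.3 µg/mL; score merges spot fluorescence near 667 nm with signal-to-noise over triplicate slides.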 As to conditions: probe aLAP1, fluorescence, higher = more signal.
The next experiment deals with Sam68 (KHDRBS1). The experiment in a line: compounds binding KHDRBS1 protein – biochemical, small-molecule microarray, 635 nm fluorescence, primary screen (AID 1125).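 Also: score merges 667 nm channel intensity with signal to noise over triplicate slides.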 The conditions noted are these: higher = more signal.
The subject of experiment [17] is Chordin-like protein 2 (CHRDL2). The experiment in a line: compounds binding chordin-like 2 – biochemical, small-molecule microarray, 635 nm fluorescence, primary screen (AID 1126).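 Also: printed compound slides probed with Chrdl2 protein at 4 µg/mL for 1 h at 4 C; score merges 667 nm emission intensity with signal to noise over three replicate slides.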 The conditions noted are these: fluorescence 635 nm, higher = more signal.
In experiment [18] the target is Concanavalin-A (Canavalia ensiformis) (UniProt P02866). Briefly: compounds binding concanavalin A lectin – biochemical, small-molecule microarray, Alexa647 label, 635 nm, artefact control for SMM control protein annotation, primary screen (AID 1127).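 Also: z combines 667 nm emission intensity with signal-to-noise across three replicate slides.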 The conditions noted are these: ConA-A647 binding fluorescence, higher = more signal.
Concanavalin-A (Canavalia ensiformis), sequence (P02866 whole entry, looked up): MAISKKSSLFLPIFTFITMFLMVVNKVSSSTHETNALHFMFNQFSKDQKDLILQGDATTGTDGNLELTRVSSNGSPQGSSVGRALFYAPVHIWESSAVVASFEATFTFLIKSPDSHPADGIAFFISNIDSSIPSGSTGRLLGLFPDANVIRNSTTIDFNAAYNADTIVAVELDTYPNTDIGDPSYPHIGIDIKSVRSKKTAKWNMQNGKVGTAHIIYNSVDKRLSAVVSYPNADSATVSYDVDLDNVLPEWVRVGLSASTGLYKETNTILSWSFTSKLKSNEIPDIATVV

The source made the active and inactive calls.

For six compounds, composite z-score, z-score and composite Z-score results are on record in PubChem BioAssay.

Alpha-bungarotoxin (Bungarus multicinctus), sequence (P60615 whole entry, looked up): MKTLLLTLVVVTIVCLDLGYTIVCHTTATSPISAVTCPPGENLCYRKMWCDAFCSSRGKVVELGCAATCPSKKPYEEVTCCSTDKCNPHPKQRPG

With `Cc1ccc(S[C@]2(C(=O)O)CC(=O)N(Cc3ccccc3)[C@@H]2c2ccc(CO)cc2)cc1`, the composite z-score in experiment [1] is -0.323; in [3], -1.29; in [4], 0.321; in experiment [5] it was 0.965; in experiment [6] it was -0.172; in [7], 0.046. Also, the composite z-score was -0.0563 in experiment [8]; -0.257 in experiment [9]; -0.198 in experiment [10]; -0.0554 in the experiment with Albumin (Bos taurus); -0.0328 in experiment [12]; -0.154 in [13]. Further, the composite z-score was 0.724 in experiment [14]; 1.02 in [15]; 0.623 in experiment [16]; 0.401 in the experiment on Sam68 (KHDRBS1); -0.852 in experiment [17]; -0.467 in [18]. This compound had a z-score in experiment [2] of 0.764. For the same compound, the composite Z-score in experiment [11] is 1.28 (inactive).
`COc1ccc([Si](C)(C)[C@@H]2[C@@H](CCO)O[C@]3(C(=O)N(Cc4ccccc4)c4ccccc43)[C@H]2C)cc1`: the composite z-score is 0.566 in [1]; 0.224 in experiment [3]; 0.398 in [4]; 0.49 in experiment [5]; -0.148 in experiment [6]; -0.217 in experiment [7]. Besides, the composite z-score was 0.202 in experiment [8]; 0.526 in experiment [9]; 0.124 in experiment [10]; 0.152 with Albumin (Bos taurus); -0.113 in [12]; -0.125 in experiment [13]. The composite z-score is -0.0193 in [14]; 0.141 in experiment [15]; 0.0521 in experiment [16]; 0.555 in the experiment on Sam68 (KHDRBS1); -0.0822 in [17]; 0.421 in experiment [18]. The same compound returned a z-score in experiment [2] of -1.84. Besides, in experiment [11], the composite Z-score was 0.158 (inactive).
For the compound `[N-]=[N+]=NCc1ccccc1[C@H]1OC(c2ccc(OCCCO)cc2)=N[C@@]1(Cc1ccccc1N=[N+]=[N-])C(=O)NCc1ccccc1`, the composite z-score in experiment [1] was 0.716; in experiment [3] it was -0.334; in experiment [4] it was 1.54; in experiment [5], 0.642; in experiment [6], 0.239; in experiment [7], 0.407. For the same compound, the composite z-score worked out at 0.57 in experiment [8]; 0.447 in experiment [9]; 1.71 in experiment [10]; 0.763 with Albumin (Bos taurus); 0.286 in experiment [12]; 0.0243 in [13]. In addition, the composite z-score in experiment [14] is 0.579; in [15], 1.65; in experiment [16], 0.174; in the experiment with Sam68 (KHDRBS1), 1.31; in experiment [17], -0.633; in experiment [18], 1.12. In [2], this compound displayed a z-score of -2.02. The composite Z-score in experiment [11] was 0.945 (inactive).
Turning to `C=CC(=O)O[C@@H](Cc1ccccc1)[C@H]1C2C=CCCC=C2CN1Cc1cccc(Cl)c1` (stereo not given in full), the composite z-score in experiment [1] was -2.98; in [3], -0.195; in experiment [4], -0.82; in [5], 0.484; in experiment [6], -0.148; in experiment [7], 0.0022. The composite z-score is -0.267 in experiment [8]; -0.103 in [9]; -0.439 in [10]; -0.421 in the experiment with Albumin (Bos taurus); -0.0057 in experiment [12]; -0.112 in [13]. For the same compound, the composite z-score is -0.794 in [14]; -0.323 in experiment [15]; -0.454 in experiment [16]; -2.7 with Sam68 (KHDRBS1); -0.605 in experiment [17]; -0.965 in experiment [18]. Further, the z-score in experiment [2] was -1.08. In addition, the composite Z-score in [11] is 0.565 (inactive).
In the case of `COC(=O)[C@H]1[C@@H]2COc3ccccc3[C@H]2N[C@H]1C(=O)OC`, the composite z-score in experiment [1] is -0.339; in experiment [3] it was 0.362; in [4] it was 0.623; in [5], -0.266; in [6] it was -0.0161; in experiment [7], -0.0626. In addition, the composite z-score in experiment [8] is -0.223; in experiment [9], 0.0767; in experiment [10], 0.854; with Albumin (Bos taurus), 0.235; in experiment [12] it was -0.0351; in experiment [13], -0.135. Besides, the composite z-score came to 0.414 in [14]; 0.476 in experiment [15]; 0.315 in experiment [16]; 0.429 with Sam68 (KHDRBS1); 0.122 in [17]; 0.548 in [18]. In experiment [2], the z-score was -0.591. For the same compound, the composite Z-score in [11] is 0.0807 (inactive).
For `C=CCNC(=O)[C@H]1[C@@H]2C(=O)O[C@@H](c3ccccc3)[C@@H](c3ccccc3)N2[C@@H](c2ccccc2OCCO)[C@]12C(=O)N(C(=O)OCCOC)c1ccc(C#CCC(C(=O)OC)C(=O)OC)cc12`, the composite z-score in [1] was -0.29; in [3], 0.208; in experiment [4], 1.57; in experiment [5], 0.865; in [6] it was -0.012; in experiment [7], 0.217. For the same compound, the composite z-score is 0.419 in [8]; 0.926 in [9]; 1.87 in experiment [10]; 0.255 with Albumin (Bos taurus); -0.0448 in experiment [12]; -0.0829 in experiment [13]. For the same compound, the composite z-score in experiment [14] was 0.634; in experiment [15] it was 2.13; in [16] it was 0.689; in the experiment on Sam68 (KHDRBS1), 1.3; in [17] it was -0.052; in [18], 1.12. The same compound displayed a z-score in experiment [2] of -1.22. In addition, the composite Z-score in [11] is 1.06 (inactive).
